# How the values were obtained:
# Test in all cases: DAPPL (digital affinity profiling via proximity ligation, sequencing); 10 mM Tris-HCl pH 7.5, 50 mM NaCl, 1 mM DTT, 4% glycerol, room temperature, 30 min; GST-TFs on glutathione beads, 16-mer random dsDNA library, 0.1% formaldehyde crosslink after washing; high values mean tight binding
# Conditions in all cases: protein: recombinant; tags: N-terminal GST; dsDNA, one strand shown
# [1] = molecular target: T1, ELK1 (Homo sapiens, UniProt P19419 1-428)
# T1 sequence: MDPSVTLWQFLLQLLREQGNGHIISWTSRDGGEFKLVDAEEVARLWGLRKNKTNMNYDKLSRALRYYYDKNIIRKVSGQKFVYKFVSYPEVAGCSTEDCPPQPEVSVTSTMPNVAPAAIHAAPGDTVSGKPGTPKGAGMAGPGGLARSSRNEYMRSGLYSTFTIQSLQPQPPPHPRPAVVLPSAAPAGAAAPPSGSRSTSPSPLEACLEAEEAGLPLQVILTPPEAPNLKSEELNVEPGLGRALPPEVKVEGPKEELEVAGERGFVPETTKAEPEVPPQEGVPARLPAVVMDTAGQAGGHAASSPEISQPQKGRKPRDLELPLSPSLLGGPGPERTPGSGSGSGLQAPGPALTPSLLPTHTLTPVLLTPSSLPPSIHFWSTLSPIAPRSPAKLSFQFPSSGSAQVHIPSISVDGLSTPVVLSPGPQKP
# Procedure, shortened: (§1)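 Human transcription factors fused to GST were expressed in yeast, captured on glutathione beads, given DNA barcodes and pooled with a GST-only negative control. Pools were incubated with 200 nmole of a 16-mer random double-stranded DNA library in Tris/NaCl/DTT/glycerol buffer at room temperature for 30 min. They were then washed, crosslinked with 0.1% formaldehyde, proximity-ligated (BsaI/T4 ligase, 1 h, 37 °C), PCR-amplified and sequenced on an Illumina NextSeq500. Binding signal is each 6-mer's read frequency for a factor divided by its frequency for the GST control.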
# [2] = molecular target: T2, GABPA (Homo sapiens, UniProt Q06546 1-454)
# T2 sequence: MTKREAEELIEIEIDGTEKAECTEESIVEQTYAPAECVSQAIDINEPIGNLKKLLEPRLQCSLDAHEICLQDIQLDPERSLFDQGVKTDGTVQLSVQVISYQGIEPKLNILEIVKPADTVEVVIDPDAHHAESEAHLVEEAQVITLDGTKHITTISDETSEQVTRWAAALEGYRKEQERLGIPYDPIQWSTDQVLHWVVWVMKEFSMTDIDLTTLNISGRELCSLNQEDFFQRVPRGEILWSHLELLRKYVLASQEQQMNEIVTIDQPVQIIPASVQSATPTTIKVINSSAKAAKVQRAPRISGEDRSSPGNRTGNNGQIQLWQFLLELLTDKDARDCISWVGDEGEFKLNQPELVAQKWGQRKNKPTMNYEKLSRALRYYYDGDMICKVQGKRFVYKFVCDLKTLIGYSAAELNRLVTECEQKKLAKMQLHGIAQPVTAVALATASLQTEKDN
# Procedure, shortened: as §1
# [3] = molecular target: T3, EHF (Homo sapiens, UniProt Q9NZC4 1-300)
# T3 sequence: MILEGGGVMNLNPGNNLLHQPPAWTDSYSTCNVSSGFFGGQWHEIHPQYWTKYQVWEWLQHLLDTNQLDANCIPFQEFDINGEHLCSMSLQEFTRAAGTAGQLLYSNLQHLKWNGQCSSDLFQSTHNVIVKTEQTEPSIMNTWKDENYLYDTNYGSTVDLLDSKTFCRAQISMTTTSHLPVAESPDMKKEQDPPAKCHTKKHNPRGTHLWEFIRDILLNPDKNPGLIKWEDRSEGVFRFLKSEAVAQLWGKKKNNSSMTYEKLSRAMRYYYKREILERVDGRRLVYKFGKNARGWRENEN
# Procedure, shortened: as §1
# [4] = molecular target: T4, ELK3 (Homo sapiens, UniProt P41970 1-407)
# T4 sequence: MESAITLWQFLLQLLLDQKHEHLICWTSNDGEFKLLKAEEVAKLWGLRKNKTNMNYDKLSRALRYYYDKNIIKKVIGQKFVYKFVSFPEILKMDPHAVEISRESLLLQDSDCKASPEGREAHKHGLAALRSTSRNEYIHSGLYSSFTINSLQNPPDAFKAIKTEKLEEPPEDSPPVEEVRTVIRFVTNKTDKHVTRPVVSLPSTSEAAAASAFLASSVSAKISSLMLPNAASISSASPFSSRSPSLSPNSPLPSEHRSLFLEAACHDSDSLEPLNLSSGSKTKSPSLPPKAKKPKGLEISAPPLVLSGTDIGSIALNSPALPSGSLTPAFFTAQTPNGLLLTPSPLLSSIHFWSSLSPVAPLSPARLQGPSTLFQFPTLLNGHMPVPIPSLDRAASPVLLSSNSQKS
# Procedure, shortened: as §1
# [5] = molecular target: T5, SPIC (Homo sapiens, UniProt Q8N5J4 1-248)
# T5 sequence: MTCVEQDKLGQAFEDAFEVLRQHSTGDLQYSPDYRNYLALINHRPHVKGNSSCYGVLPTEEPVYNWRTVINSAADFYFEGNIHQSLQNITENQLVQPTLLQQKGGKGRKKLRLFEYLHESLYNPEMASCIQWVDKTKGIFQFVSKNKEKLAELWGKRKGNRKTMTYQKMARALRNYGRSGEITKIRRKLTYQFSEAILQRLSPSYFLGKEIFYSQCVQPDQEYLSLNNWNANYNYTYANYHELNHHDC
# Procedure, shortened: as §1
# [6] = molecular target: T6, ELF3 (Homo sapiens, UniProt P78545 1-371)
# T6 sequence: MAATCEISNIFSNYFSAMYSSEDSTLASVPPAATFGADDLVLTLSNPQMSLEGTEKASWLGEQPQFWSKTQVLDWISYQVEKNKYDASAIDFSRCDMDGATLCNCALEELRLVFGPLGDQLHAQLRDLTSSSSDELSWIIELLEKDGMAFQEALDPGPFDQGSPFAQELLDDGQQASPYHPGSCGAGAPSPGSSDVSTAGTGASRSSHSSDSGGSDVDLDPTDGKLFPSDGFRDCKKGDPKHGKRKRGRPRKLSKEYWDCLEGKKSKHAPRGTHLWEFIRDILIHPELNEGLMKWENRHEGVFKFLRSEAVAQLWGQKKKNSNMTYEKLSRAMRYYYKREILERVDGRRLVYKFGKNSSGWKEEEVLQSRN
# Procedure, shortened: as §1
# [7] = molecular target: T7, ERF (Homo sapiens, UniProt P50548 1-548)
# T7 sequence: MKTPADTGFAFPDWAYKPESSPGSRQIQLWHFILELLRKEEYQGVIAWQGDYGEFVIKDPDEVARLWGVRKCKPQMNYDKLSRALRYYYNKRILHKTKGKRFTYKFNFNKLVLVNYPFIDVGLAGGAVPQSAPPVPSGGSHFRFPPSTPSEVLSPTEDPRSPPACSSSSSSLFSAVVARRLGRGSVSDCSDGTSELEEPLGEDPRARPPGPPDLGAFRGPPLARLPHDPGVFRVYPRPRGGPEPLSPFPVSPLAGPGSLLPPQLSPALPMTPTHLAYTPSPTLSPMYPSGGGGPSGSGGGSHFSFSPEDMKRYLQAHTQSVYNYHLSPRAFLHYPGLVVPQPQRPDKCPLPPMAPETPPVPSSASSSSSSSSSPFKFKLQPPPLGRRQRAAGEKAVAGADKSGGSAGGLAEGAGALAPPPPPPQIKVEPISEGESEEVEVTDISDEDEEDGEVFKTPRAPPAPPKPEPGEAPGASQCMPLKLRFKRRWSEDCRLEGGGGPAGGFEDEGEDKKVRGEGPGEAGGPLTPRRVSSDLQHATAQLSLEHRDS
# Procedure, shortened: as §1
# [8] = molecular target: T8, ETS2 (Homo sapiens, UniProt P15036 1-469)
# T8 sequence: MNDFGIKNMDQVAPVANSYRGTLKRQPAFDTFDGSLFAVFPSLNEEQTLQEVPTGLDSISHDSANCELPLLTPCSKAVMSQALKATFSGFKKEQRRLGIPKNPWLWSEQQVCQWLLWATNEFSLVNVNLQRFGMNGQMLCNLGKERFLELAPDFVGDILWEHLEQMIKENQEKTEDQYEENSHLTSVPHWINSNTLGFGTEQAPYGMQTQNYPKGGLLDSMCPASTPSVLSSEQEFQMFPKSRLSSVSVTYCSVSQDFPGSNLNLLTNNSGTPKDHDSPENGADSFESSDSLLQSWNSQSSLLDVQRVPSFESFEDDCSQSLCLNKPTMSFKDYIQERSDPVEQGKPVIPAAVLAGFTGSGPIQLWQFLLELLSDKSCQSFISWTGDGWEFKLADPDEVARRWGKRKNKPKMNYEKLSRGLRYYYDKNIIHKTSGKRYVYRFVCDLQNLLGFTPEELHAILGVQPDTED
# Procedure, shortened: as §1
# [9] = molecular target: T9, ETV3 (Homo sapiens, UniProt P41162-2 1-143)
# T9 sequence: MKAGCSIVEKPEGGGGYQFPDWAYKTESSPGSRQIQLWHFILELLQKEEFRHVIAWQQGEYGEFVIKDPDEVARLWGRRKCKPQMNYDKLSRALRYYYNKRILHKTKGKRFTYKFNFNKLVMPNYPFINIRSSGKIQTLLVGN
# Procedure, shortened: as §1
# [10] = molecular target: ELF1 (Homo sapiens, UniProt P32519 1-619)
# Procedure, shortened: as §1
# [11] = molecular target: T10, ELK4 (Homo sapiens, UniProt P28324-2 1-405)
# T10 sequence: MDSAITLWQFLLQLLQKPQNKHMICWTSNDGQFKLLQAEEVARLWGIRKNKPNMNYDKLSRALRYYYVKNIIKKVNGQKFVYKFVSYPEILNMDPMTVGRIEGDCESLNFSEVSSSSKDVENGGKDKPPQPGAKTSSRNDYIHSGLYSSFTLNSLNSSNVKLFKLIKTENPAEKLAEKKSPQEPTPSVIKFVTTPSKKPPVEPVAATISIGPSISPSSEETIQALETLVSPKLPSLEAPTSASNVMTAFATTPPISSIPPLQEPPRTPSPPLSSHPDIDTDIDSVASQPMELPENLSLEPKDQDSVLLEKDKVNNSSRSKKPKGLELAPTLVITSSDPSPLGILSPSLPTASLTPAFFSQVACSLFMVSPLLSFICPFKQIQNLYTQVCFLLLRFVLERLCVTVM
# Procedure, shortened: as §1
# [12] = molecular target: T11, ETV7 (Homo sapiens, UniProt Q9Y603 1-341)
# T11 sequence: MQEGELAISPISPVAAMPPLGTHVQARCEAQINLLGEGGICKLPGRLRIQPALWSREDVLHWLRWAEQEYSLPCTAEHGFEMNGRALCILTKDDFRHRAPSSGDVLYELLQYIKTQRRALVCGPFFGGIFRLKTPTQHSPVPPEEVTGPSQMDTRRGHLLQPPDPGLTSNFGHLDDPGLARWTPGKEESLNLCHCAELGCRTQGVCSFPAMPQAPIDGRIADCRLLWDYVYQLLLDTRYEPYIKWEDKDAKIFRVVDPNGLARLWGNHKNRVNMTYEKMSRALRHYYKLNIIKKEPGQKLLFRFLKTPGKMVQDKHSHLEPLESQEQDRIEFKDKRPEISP
# Procedure, shortened: as §1
# [13] = molecular target: T12, ERG (Homo sapiens, UniProt P11308 1-479)
# T12 sequence: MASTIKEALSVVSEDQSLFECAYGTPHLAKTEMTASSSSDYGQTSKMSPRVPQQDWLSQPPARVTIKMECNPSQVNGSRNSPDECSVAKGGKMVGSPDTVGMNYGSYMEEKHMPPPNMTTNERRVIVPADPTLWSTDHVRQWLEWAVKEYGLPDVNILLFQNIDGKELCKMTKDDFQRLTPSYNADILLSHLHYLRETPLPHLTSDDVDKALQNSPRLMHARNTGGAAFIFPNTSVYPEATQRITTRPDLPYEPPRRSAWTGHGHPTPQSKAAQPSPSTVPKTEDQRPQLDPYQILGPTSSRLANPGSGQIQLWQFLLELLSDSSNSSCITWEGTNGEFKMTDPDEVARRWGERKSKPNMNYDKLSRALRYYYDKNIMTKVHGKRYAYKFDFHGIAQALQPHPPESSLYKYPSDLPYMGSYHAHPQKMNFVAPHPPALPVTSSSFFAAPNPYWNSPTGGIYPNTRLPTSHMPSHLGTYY
# Procedure, shortened: as §1
# [14] = molecular target: ETV1 (Homo sapiens, UniProt P50549 1-477)
# Procedure, shortened: as §1
# Chain of ETV1 (P50549 whole entry): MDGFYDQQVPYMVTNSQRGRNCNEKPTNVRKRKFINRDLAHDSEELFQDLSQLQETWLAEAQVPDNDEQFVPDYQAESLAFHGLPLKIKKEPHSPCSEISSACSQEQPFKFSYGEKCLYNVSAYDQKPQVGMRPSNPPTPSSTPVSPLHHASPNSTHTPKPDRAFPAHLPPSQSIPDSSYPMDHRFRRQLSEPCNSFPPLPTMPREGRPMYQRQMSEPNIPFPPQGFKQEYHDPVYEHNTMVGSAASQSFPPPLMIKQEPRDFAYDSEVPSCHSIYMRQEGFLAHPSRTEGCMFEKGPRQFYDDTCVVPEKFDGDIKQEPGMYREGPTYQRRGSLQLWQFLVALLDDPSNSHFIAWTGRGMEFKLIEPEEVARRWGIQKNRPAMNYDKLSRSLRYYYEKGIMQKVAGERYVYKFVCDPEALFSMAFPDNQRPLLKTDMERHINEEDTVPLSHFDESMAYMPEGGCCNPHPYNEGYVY
# Chain of ELF1 (P32519 whole entry): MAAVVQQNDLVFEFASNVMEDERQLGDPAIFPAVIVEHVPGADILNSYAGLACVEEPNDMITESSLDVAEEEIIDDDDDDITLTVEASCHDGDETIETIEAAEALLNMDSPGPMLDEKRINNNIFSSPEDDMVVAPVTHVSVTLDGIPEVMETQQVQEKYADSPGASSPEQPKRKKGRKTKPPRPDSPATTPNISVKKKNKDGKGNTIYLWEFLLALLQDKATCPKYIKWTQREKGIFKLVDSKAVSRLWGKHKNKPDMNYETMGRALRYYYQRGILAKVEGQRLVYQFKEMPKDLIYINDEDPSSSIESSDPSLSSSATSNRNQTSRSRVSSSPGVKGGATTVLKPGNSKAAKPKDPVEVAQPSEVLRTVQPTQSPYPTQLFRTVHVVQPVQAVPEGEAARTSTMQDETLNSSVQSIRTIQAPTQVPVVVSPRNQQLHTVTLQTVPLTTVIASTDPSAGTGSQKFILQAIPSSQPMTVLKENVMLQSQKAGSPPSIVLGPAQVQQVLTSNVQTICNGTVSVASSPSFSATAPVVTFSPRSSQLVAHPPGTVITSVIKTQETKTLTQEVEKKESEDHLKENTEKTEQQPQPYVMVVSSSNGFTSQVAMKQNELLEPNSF
sequence,measurement,setting,value
TATGAG,binding signal,[1],"1.02 fold enrichment (6-mer frequency, TF over GST control)"
same,binding signal,[2],"1.03 fold enrichment (6-mer frequency, TF over GST control)"
same,binding signal,[3],"1.04 fold enrichment (6-mer frequency, TF over GST control)"
same,binding signal,[4],"1.02 fold enrichment (6-mer frequency, TF over GST control)"
same,binding signal,[5],"1.16 fold enrichment (6-mer frequency, TF over GST control)"
same,binding signal,[6],"1.08 fold enrichment (6-mer frequency, TF over GST control)"
same,binding signal,[7],"1.1 fold enrichment (6-mer frequency, TF over GST control)"
same,binding signal,[8],"1 fold enrichment (6-mer frequency, TF over GST control)"
same,binding signal,[9],"1.09 fold enrichment (6-mer frequency, TF over GST control)"
CATAGT,binding signal,[1],"1.03 fold enrichment (6-mer frequency, TF over GST control)"
same,binding signal,[10],"1.01 fold enrichment (6-mer frequency, TF over GST control)"
same,binding signal,[11],"1.14 fold enrichment (6-mer frequency, TF over GST control)"
same,binding signal,[6],"1.07 fold enrichment (6-mer frequency, TF over GST control)"
same,binding signal,[7],"1.13 fold enrichment (6-mer frequency, TF over GST control)"
same,binding signal,[8],"1.03 fold enrichment (6-mer frequency, TF over GST control)"
same,binding signal,[12],"1.11 fold enrichment (6-mer frequency, TF over GST control)"
GTCCGG,binding signal,[13],"1.03 fold enrichment (6-mer frequency, TF over GST control)"
same,binding signal,[14],"1 fold enrichment (6-mer frequency, TF over GST control)"
same,binding signal,[9],"1.05 fold enrichment (6-mer frequency, TF over GST control)"

# Reference: paper PMC7862700, “An all-to-all approach to the identification of sequence-specific readers for epigenetic DNA modifications on cytosine”
